High-throughput results: PubChem, Buhrlage Lab, Dana-Farber Cancer Institute and Novartis Institutes for BioMedical Research (Cambridge, Mass)
Most compounds without a hit are left out; they make up all but 13% or so of the library.
USP8 inh = human USP8 deubiquitinase inhibition. purified USP8, Ub-rhodamine cleavage fluorescence, 30 min. inhibition, % at 20 µM. 47,000 compounds, 4.2% hits
USP10 block = inhibitors of human USP10 deubiquitinase | purified USP10, Ub-rhodamine fluorescence, 60 min | inhibition, % at 20 µM | 47,000 compounds, 1.1% hits | AID 1645856
USP17 inh = inhibitors of human USP17 deubiquitinase. A8MUK1. purified USP17, Ub-rhodamine cleavage fluorescence, 3 h. inhibition, % at 50 µM. 47,000 compounds, 6.5% hits. AID 1645855
USP30 block = human USP30 deubiquitinase inhibition; Q70CQ3; purified USP30, Ub-rhodamine cleavage fluorescence; inhibition, % at 25 µM; 47,000 compounds, 5.3% hits
USP28 inh = blocks human USP28 ubiquitin-rhodamine cleavage; 47,000 compounds, 3% hits; purified USP28, Ub-rhodamine cleavage fluorescence, 30 min; inhibition, % at 25 µM
Target sequence (Q96RU2 whole entry, looked up): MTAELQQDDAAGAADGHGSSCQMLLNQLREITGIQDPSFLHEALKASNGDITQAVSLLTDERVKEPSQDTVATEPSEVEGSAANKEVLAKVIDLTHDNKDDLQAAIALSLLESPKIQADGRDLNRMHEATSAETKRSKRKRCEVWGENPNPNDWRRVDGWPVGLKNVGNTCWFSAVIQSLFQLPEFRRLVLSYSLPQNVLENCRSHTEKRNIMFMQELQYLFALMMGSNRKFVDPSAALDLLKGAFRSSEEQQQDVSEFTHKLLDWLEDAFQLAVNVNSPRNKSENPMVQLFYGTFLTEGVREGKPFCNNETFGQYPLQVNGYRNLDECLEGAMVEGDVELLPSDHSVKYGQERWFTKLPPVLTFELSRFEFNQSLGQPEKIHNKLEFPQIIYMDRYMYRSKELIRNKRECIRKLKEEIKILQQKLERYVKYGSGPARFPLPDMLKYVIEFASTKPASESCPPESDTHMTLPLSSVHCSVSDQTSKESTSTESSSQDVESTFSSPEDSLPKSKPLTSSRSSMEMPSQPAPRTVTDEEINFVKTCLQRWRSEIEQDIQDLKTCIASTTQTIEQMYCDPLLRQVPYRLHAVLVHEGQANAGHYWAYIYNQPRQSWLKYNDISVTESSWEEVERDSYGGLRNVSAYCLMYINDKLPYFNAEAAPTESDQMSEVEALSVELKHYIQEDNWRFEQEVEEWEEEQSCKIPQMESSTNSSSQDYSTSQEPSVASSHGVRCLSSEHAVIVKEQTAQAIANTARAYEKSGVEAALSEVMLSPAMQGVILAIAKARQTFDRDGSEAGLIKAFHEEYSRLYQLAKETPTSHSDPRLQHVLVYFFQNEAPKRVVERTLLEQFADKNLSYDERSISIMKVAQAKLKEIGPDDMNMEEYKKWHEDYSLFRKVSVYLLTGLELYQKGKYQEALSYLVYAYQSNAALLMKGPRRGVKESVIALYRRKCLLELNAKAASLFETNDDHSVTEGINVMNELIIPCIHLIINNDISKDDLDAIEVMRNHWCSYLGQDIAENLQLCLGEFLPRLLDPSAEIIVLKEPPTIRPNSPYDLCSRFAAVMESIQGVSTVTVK
Large screens that a line does not name were inactive. No stated cut-off is given here; in the data, active means inhibition above about 30%; inactive means the rest.

CCc1nnc2c(N3CCN(c4ccccn4)CC3)nc3ccccc3n12	none
O=C(Nc1cccc2ccccc12)C1CCCN(S(=O)(=O)Cc2ccc(F)cc2)C1 (stereo unspecified)	none
COc1ccc(CNC(=O)CCC2=NS(=O)(=O)c3ccc(C)cc3N2)cc1	none
Cc1c(NC(=O)COc2ccc(C3CCCCC3)cc2)cccc1-c1nc2ncccc2o1	USP17 inh 43
O=C1C[C@@H]2O[C@H](CNC(=O)[C@@H]3CN(CCN3C(=O)C3CCOCC3)C(=O)[C@@H]3C[C@@H](CN3C3CCCC3)N1)[C@@H](O)[C@H]2O	none
CCN(CC)c1cc(C)c2cc(NC(=O)CCc3ccc(OC)cc3)ccc2n1	USP8 inh 54, USP28 inh 46
CN1[C@@H](CCC(=O)N2CCN(c3ccccn3)CC2)CNC(=O)[C@@H]2[C@H]1CCN2CC(C)(C)C	none
COc1cc(C(=O)O)cc(O)c1OC	none
O=C(c1ccc2cc[nH]c2c1)N1CCC2(CC1)N=C(c1ccccc1)NO2	USP17 inh 33.9
O=C(Cc1ccc(-n2c(=O)c3ccccc3n(CC(=O)NCCC3=CCCCC3)c2=O)cc1)NCCc1ccccc1	none
Cn1c2ccc(F)cc2c2ncn(Cc3ccc4c(c3)OCO4)c(=O)c21	USP8 inh 32
COc1ccc(-c2cc(C(C)=O)c(C)n2CCC(=O)Nc2ccc(OC)cc2OC)cc1	USP17 inh 33, USP30 block 81
O=C(COC(=O)C1CCCCC1)Nc1ccc(Oc2ccccc2)cc1	USP17 inh 31.4
O=C(CCCc1ccccc1)N1CCN(c2ccc(-c3ccc4c(c3)OCO4)nn2)CC1	USP30 block 30.0
CCCn1nnc2cc(-c3noc(CNC(=O)c4cccs4)n3)ccc21	USP17 inh 33
COc1cc(-n2cnc3cc(C(=O)NCCN4CCOCC4)ccc32)cc(OC)c1OC	none
CO[C@H]1/C=C/C=C\C=C\C[C@@H](OC(=O)[C@H](C)NC(=O)C2CCCCC2)[C@H](C)[C@@H](O)/C(C)=C\CCC2=CC(=O)C=C(NC(=O)C1)C2=O	USP17 inh 46
CCc1ccc(-n2ccc(=O)c(-c3nc(-c4ccncc4)no3)n2)cc1	USP17 inh 39 (no result: USP30 block, USP28 inh)
Cc1ccc(NC(=O)c2nn(C)c3ccccc3c2=O)cc1	none
Cc1cc(F)ccc1NC(=O)C1CCN(c2cnc(N3CCCCC3)nc2)CC1	USP8 inh 31, USP28 inh 33
COC(=O)CN1c2ccccc2NC2=C(C(=O)CC(C)(C)C2)C1c1cccs1 (stereo unspecified)	USP30 block 31
COC(=O)c1ccccc1NC(=O)CSc1nnc(CNc2ccc(F)cc2)n1CC1CCCO1 (stereo unspecified)	USP8 inh 96, USP17 inh 90
CCN1C(=O)C(C)(C(=O)NCc2ccc(F)cc2)Oc2cccnc21 (stereo unspecified)	none (no result: USP17 inh)
COc1ccc(-c2cc(C(C)=O)c(C)n2CCC(=O)Nc2ccc(C)cn2)cc1	none
Cc1cccc(-c2cncc(C3CCCN(C(=O)c4cnccn4)C3)n2)c1 (stereo unspecified)	none
Cc1nc2ccccc2nc1SCC(=O)Nc1ccc2c(c1)OCO2	USP17 inh 47, USP30 block 66
CCN1C(=O)COc2ccc(-c3noc(-c4ccnn4C)n3)cc21	none
Cc1ccc(-c2ccc(NCCN(C)C)nn2)cc1S(=O)(=O)N1CCCCC1	none
CC(=O)Nc1ccc(SCc2nc3ccccc3nc2C)cc1	USP8 inh 38.6
Cc1cc(-c2cc3nc4c(c(=O)n3[nH]2)CCNC4)no1	none
Cc1cc(-c2cnc(N3CCSCC3)nc2-c2ccoc2)on1	USP28 inh 41.4
Cc1cc(C2CCCN2C(=O)Nc2ccc(Cl)cc2)no1 (stereo unspecified)	none
Cc1ncc(-c2c[nH]c3ccccc23)o1	none
Cc1ccc(NC(=O)Cn2cc(S(=O)(=O)N3CCCCC3)ccc2=O)cc1	USP30 block 43.5
O=C(Cn1cc(-c2ccccc2)c2ncn(C3CC3)c(=O)c21)NCc1ccc2c(c1)OCO2	USP8 inh 41.0
CC1c2[nH]c3ccccc3c2C[C@@H]2C(=O)N(CCc3ccccc3)CC(=O)N12 (stereo partly specified)	none
O=C(COc1ccccc1[N+](=O)[O-])Nc1cccc(-c2nc3ccccc3[nH]2)c1	none
O=C(Nc1cnc(N2CCCC2)nc1)c1ccccc1Br	none
COc1c(C)c(OC(=O)c2c(C)c(C)c(OC(=O)c3c(C)c(C)c(O)c(C)c3O)c(C)c2OC)c(C)c(C)c1C(=O)O	USP10 block 66, USP17 inh 51, USP30 block 54, USP28 inh 70
OCCNc1nnc2c(n1)[nH]c1ccccc12	none
Cc1cccc(C)c1NC(=O)c1ccn(COc2ccccc2)n1	USP28 inh 36
O=C1CN(C(=O)COc2cccc3ccccc23)c2ccccc2N1	USP8 inh 84, USP17 inh 41
Cc1ccc(NC(=O)CCc2ccc(S(=O)(=O)N3CCOCC3)cc2)c(O)c1	USP8 inh 47
Cc1sc2nc(C)n(C3CCN(CC(=O)NCC4CC4)CC3)c(=O)c2c1C	none
N#Cc1ccccc1-c1ccccc1C(=O)NCc1ccccc1	none
O=C1CC(c2nc3ccccc3n2Cc2ccccc2)CN1Cc1ccccc1 (stereo unspecified)	none
CCC(C)NC(=O)Cn1cc(-c2nnc(CN3CCC(C)CC3)o2)c2ccccc21 (stereo unspecified)	USP30 block 36
Cc1nc(-c2ccccc2)nc2c1CC(=O)N2Cc1cccnc1	USP8 inh 52
O=C1c2ccccc2-c2nnc(-c3ccncc3)cc21	USP8 inh 95.0, USP17 inh 47.1, USP30 block 33.8
Cc1onc(-c2ccccc2)c1CNC(=O)c1ccccc1C(=O)O	none
COc1ccccc1NC(=O)NCc1nnnn1-c1ccccc1	USP30 block 32
O=C(CSc1nnc(CNC(=O)c2cccs2)o1)c1ccccc1	none
COc1ccc(CSc2nc3ccncc3n2CC(=O)Nc2ccc(C)cc2C)cc1	USP17 inh 72.1, USP30 block 84.2, USP28 inh 70.2
CC(=O)Nc1ccc2nc(NC(=O)C34CC5CC(CC(C5)C3)C4)sc2c1	USP17 inh 37.2
COc1ccc(C(=O)CSc2nc3ccccc3c(=O)n2-c2ccc(F)cc2)c(OC)c1	none
Cc1ccc(-n2ccc(=O)c(-c3nc(-c4ccccc4F)no3)n2)cc1	none
CCc1nnc(-c2cc(S(=O)(=O)N3CCN(c4ccccc4F)CC3)c[nH]2)o1	none
Cc1cccc(C(=O)NCc2nc3ccccc3n2Cc2ccccc2C)c1	USP17 inh 59.2
Cc1noc(-c2cc(=O)n(CC(=O)NCc3ccccc3Cl)c3ccccc23)n1	none
CC(O)(CS(=O)(=O)Cc1ccccc1)C(=O)Nc1cccc(C(F)(F)F)c1 (stereo unspecified)	none
COc1ccc(/C=C/C(=O)NCC(=O)N2CCC(N(C)C3CCCC3)CC2)cc1	none
COc1ccc(-c2noc(NCCCN3CCN(c4ccccc4)CC3)n2)cc1	none
O=C(NC1CCCCCC1)c1cn(Cc2ccccc2)nc1-c1cccnc1	none
COc1cccc(C(=O)Nc2ccc3nc(N4CCN(c5ncccn5)CC4)cc(C)c3c2)c1OC	USP8 inh 59, USP17 inh 59, USP30 block 85
CCCc1noc(-c2ccc(-n3ncc(C(=O)N4CCCCC4)c3C)nc2)n1	USP30 block 37.6
Cn1cc(-c2cnc(-c3ccccc3)nc2)cc1C(=O)NC1CC1	none
